Experimental data from the supplement of paper PMC6897291.

System: RIVA
Assay: growth inhibition by drug alone (1 - RLU/untreated control) (fraction); higher = stronger inhibition
Conditions: 177Lu-lilotomab satetraxetan 0 ug/ml
Protocol: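 RIVA (RI-1) ABC-DLBCL cells were pretreated or not for 18 h with 0.5 ug/ml 177Lu-lilotomab satetraxetan (600 MBq/mg), washed and seeded (3000 cells/well) on 384-well plates pre-printed with the Selleck Cambridge Cancer Compound library. Viability was read by RealTime-Glo luminescence on days 3-6 after seeding. Effect = 1 - RLU/mean RLU of the 48 untreated no-drug control wells per plate; Bliss score = (M-E)/(1-Fa).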

Compound	growth inhibition by drug alone (10 nM, time (day): 3)	growth inhibition by drug alone (10 nM, time (day): 4)	growth inhibition by drug alone (10 nM, time (day): 5)	growth inhibition by drug alone (10 nM, time (day): 6)	growth inhibition by drug alone (100 nM, time (day): 3)	growth inhibition by drug alone (100 nM, time (day): 4)	growth inhibition by drug alone (100 nM, time (day): 5)	growth inhibition by drug alone (100 nM, time (day): 6)
Cc1ccccc1-n1c(Cn2cnc3c(N)ncnc32)nc2cccc(C)c2c1=O	-0.0276	-0.0854	-0.0849	-0.118	0.0893	-0.00364	-0.0617	-0.104
N.N.[Cl][Pt][Cl] [Cisplatin]	-0.00407	-0.0943	-0.0938	-0.114	0.0654	-0.0804	-0.0914	-0.104
O=P1(N(CCCl)CCCl)NCCCO1 (stereo not given) [Cyclophosphamide monohydrate]	-0.165	-0.182	-0.227	-0.326	0.0466	-0.0413	-0.0801	-0.114
O=C(Oc1ccc([N+](=O)[O-])cc1)N1CCC(C(O)(c2ccc3c(c2)OCO3)c2ccc3c(c2)OCO3)CC1	0.0104	-0.0507	-0.0874	-0.233	-0.163	-0.136	-0.159	-0.226
CCC1(c2ccc(N)cc2)CCC(=O)NC1=O (stereo not given) [Aminoglutethimide (Cytadren)]	-0.0651	-0.101	-0.237	-0.445	-0.578	-0.484	-0.518	-0.688
